Compound activity deposited in PubChem BioAssay by National Center for Advancing Translational Sciences (NCATS).
Compounds with a hit are over-represented: about 2.4% of the library has one in this group of screens.
D2 antag: HTS Assay for Allosteric Antagonists of the Human D2 Dopamine Receptor: Primary Screen for Antagonists; D(2) dopamine receptor (Homo sapiens), P14416; HEK293 TREx D2 cells, calcium flux, dopamine EC80; inhibition, % at 10 µM; 340,000 compounds, 2% hits; AID 485344, 2010; in the data active means inhibition above about 30%; inactive means below that, where a call was filed; further: 0% is about no effect
Target sequence (P14416 whole entry, looked up): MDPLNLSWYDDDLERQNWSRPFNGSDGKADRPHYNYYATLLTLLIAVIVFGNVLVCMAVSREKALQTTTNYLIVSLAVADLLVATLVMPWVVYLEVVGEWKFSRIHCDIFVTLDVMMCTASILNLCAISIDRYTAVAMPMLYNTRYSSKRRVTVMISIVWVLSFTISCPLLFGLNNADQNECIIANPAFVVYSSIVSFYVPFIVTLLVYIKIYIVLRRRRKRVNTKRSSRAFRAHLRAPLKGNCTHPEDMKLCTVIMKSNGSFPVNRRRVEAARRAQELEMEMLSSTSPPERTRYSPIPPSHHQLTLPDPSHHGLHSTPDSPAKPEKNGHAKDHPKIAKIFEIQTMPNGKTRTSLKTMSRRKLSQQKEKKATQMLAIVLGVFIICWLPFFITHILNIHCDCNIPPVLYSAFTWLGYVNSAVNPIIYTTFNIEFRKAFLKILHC
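Tetracycline-induced HEK293 T-REx cells expressing D2 force-coupled to calcium signalling were dye-loaded, exposed to compound for 180 s, then challenged with an EC80 of dopamine; calcium flux was followed kinetically for a further 180 s.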
D2 PAM-1: HTS Assay for Positive Allosteric Modulators of the Human D2 Dopamine Receptor: Primary Screen for Potentiators; HEK293 T-REx D2, calcium flux, EC20 dopamine potentiation; 340,000 compounds, 0.34% hits; potentiation, % at 10 µM;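 active means potentiation over 3 SD above the plate norm, cut at about 30% in these data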; further: 0% is about no effect
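Tetracycline-induced HEK293 T-REx cells force-coupled to calcium signalling expressed D2; compounds were pin-added after a 10 s baseline, read kinetically 180 s, then an EC20 dopamine challenge followed with a further 180 s calcium read.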
D2 ag-1: HTS Assay for Allosteric Agonists of the Human D2 Dopamine Receptor: Primary Screen for Agonists. D(2) dopamine receptor (Homo sapiens), P14416. HEK293 T-REx D2 cells, calcium flux agonist mode. activation, % at 2 µM. 340,000 compounds, 0.53% hits. AID 485358, 2010;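 active means activation over 3 SD above normal in the single-dose calcium agonist read, cut at about 30% in these data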; further: 0% is about no effect
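Tetracycline-induced HEK293 Trex cells with D2 receptor force-coupled to calcium signaling, plated overnight at 30 C and loaded with no-wash calcium dye. Calcium flux read kinetically for 180 s after compound addition; responses flag agonists.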
D2 ag-2: Beta-Arrestin HTS for Positive Allosteric Modulators of the Human D2 Dopamine Receptor: Agonists | DiscoveRx PathHunter D2 beta-arrestin, luminescence, 90 min; 100% = 57 uM dopamine signal | D(2) dopamine receptor (Homo sapiens), P14416 | 360,000 compounds, 0.084% hits | activation, % (no concentration beside the values); in the data active means activation above about 40%; inconclusive means between about 15% and that limit
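DiscoveRx PathHunter D2 beta-arrestin cells (2,100/well) attached overnight, then compound-stimulated 90 min at 37 C in HBSS/10 mM HEPES/0.1% Tween-20 buffer; beta-galactosidase complementation read by luminescence after 1 h at ambient temperature. Dopamine 57 uM final (EC100) as control.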
D2 PAM-2: Beta-Arrestin HTS for Positive Allosteric Modulators of the Human D2 Dopamine Receptor: Potentiators | DiscoveRx D2 beta-arrestin cells, luminescence, 90 min; 100% = 57 uM dopamine signal | D(2) dopamine receptor (Homo sapiens), P14416 | 360,000 compounds, 0.23% hits | potentiation, % (no concentration beside the values); in the data active means potentiation above about 50%; inconclusive means mostly about 30% to 49%
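PathHunter D2 cells, attached overnight at 37 deg C, received compound in DMSO plus dopamine at EC20 (50 nM final) for 90 min at 37 deg C. Beta-arrestin recruitment was read as luminescence after 1 h with detection reagent at ambient temperature.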
* hit, by the source's call; ? = inconclusive; . = not tested or not shown.

SMILES	D2 antag	D2 PAM-1	D2 ag-1	D2 ag-2	D2 PAM-2
CCn1cnc2sc(C(=O)N3CCN(Cc4ccc5c(c4)OCO5)CC3)c(C)c2c1=O	-5	-14	33*	.	.
Cc1ccsc1C(=O)Nc1ccccc1N1CCOCC1	38*	-8	0	-3	10
O=C(NCCCN1CCN(c2ccc(F)cc2)CC1)C1CCCN(c2ncnc3c2nc2n3CCCCC2)C1 (stereo not given)	26	-5	0	-1	-17
COc1ccc2ccccc2c1/C=N\NC(=O)c1ccc(C)s1	40*	-20	0	-3	-37
CCN1CCCC1CNC(=O)c1ccc(N2CCOCC2)c(NS(=O)(=O)c2ccc(OC)cc2)c1 (stereo not given)	33*	-13	0	-1	-17
CC(=O)Nc1ccc(S(=O)(=O)N2CCN(Cc3ccccn3)CC2)cc1	23	1	4	-1	-10
CC(=O)Nc1ccc(S(=O)(=O)NC2(C(F)(F)F)NC(=O)N(C3CCCC3)C2=O)cc1 (stereo not given)	1	33*	-2	0	3
CCOC(=O)CNC=C(C(=O)OCC)C(=O)OCC	-4	15	-1	-2	8
CCOC(=O)c1c(NC(C)=O)sc2c1CCN(Cc1ccccc1)C2	-2	-19	25	-3	-8
COc1ccc(NC(=O)c2ccc(-c3ccccc3C(F)(F)F)o2)cc1	49*	-23	0	-3	-32
CCCCN(C)C1=CC2=CC(=C(C#N)C#N)CCC2CC1 (stereo not given)	73*	-19	140*	10	13
CCCOc1ccc(CNC(=O)c2ccc3c(c2)N(CC)CCS3)cc1	50*	-15	1	-3	-10
CC1CCCN(CCCOc2ccc(Cl)cc2Br)C1 (stereo not given)	-4	-23	0	-3	-40
COc1ccc(N2CCN(CCCNC(=O)CCC(=O)N3CCOc4ccc(Cl)cc43)CC2)cc1	-4	-27	0	-6	-39
Clc1cccc(N2CCN(c3ncnc4c3nc3n4CCCCC3)CC2)c1	.	8	.	.	.
COc1ccc(C(=S)N2CCCC2)cc1	-27	43*	0	0	-7
CCc1nnc(NC(=O)COc2ccc(N(C)S(=O)(=O)c3ccc(C)cc3)cc2)s1	40*	-8	12	-12	-13
Cc1ccc(C)c(-c2nnc(NC(=O)Cc3ccc(F)cc3)o2)c1	11	-24	0	0	-14
Cc1ccc(S(=O)(=O)CCC(=O)O)cc1C	36*	-2	0	2	-5
CCOC(=O)c1c(NC(=O)COc2ccc(C)cc2C(C)(C)C)sc2c1CCC(C)C2 (stereo not given)	.	-3	0	.	.
O=C(NCc1ccc(Cl)cc1)C1CCN(S(=O)(=O)Cc2ccccc2)CC1	.	5	1	.	.
O=C(OCn1nnc2ccccc2c1=O)c1ccco1	-12	-6	0	0	-7
CC1CN(CCCSc2ccc(Cl)cc2)CC(C)O1 (stereo not given)	11	-21	-2	-2	-23
CN(CCNC(=O)c1cn(C)c2ccc(S(=O)(=O)N(C)C)cc2c1=O)CCc1ccccc1	45*	-24	16	-1	-11
CCCc1nc2ccc(NC(=O)c3ccco3)cc2c(=O)n1Cc1ccc(Cl)cc1	0	45*	0	-3	-6
SMILES	D2 antag	D2 PAM-1	D2 ag-1	D2 ag-2	D2 PAM-2
CC(=O)N1CCc2[nH]c3ccccc3c2C1	-27	0	0	-2	-5
CCOC(=O)c1c(C)oc2ncnc(N3CCN(c4cccc(Cl)c4)CC3)c12	.	2	0	.	.
OCCN1CCN(Cc2cc(Cl)c3cccnc3c2O)CC1	3	-9	0	1	-24
Cc1ccc(Nc2cc(-c3ccccc3)nc3ncnn23)cc1	33*	-1	0	-3	-8
CN(C)CCOCCOc1ccc(Cl)cc1C(C)(C)C	64*	-17	0	-5	-10
Cc1ccc(CNC(=O)c2ccc(N3CCC4(CC3)CC(c3ccccc3)=NO4)c([N+](=O)[O-])c2)cc1	45*	-7	7	-3	-28
Cc1ccc(C2(C)NC(=O)N(CC(=O)Nc3ccc(S(=O)(=O)Nc4nccs4)cc3)C2=O)cc1 (stereo not given)	-1	31*	-1	3	4
COc1ccc(NC(=O)CSC2=Nc3ccccc3C3=NC(CCC(=O)NCc4ccc(F)cc4)C(=O)N23)cc1Cl (stereo not given)	.	-14	-2	.	.
Oc1ccc(-c2nccc(-c3ccc(Cl)cc3)n2)cc1	2	-1	-1	3	-5
Cc1ccccc1OCC(=O)Nc1sc2c(c1C(=O)OC(C)C)CCCC2	.	0	1	.	.
CC1CC(C)CN(CCOCCSc2ccccc2)C1 (stereo not given)	65*	-21	-1	-3	-30
CC(=O)N1CCCc2cc(S(=O)(=O)N3CCN(c4ccc(F)cc4)CC3)ccc21	.	-9	1	.	.
CCOC(=O)C1CCN(C(=O)Nc2ccc3oc(C)nc3c2)CC1	.	.	.	-2	-3
Cc1nn(C)c(C)c1S(=O)(=O)N1CCC(C(=O)NC2CCCCCC2)CC1	33*	1	1	0	-6
O=C(NNC(=S)NCc1ccco1)c1ccc(Cl)s1	33*	3	0	-3	10
Cc1ccccc1OCCN1CCCC1	-16	-21	3	-5	-4
CC1CCCCN1C(=O)Cn1c(=O)n(-c2ccc(Cl)cc2)c(=O)c2c3c(sc21)CCC3 (stereo not given)	.	-2	0	.	.
Nc1nc(CN2CCCCCC2)nc(Nc2ccccc2)n1	10	7	-1	0	-4
CNCCCCOc1ccccc1-c1ccccc1	-16	-31	1	-2	-37
CC(Oc1ccc(Br)cc1)C(=O)Nc1ccc(S(=O)(=O)Nc2nccs2)cc1 (stereo not given)	-3	2	2	-2	-3
COc1ccc(NC(=O)NNC(=O)CCc2ccc(O)c(O)c2)cc1OC	-8	-9	39*	9	2
COc1ccccc1CNC(=O)c1ccc2c(c1)N(Cc1cc(C)ccc1C)C(=O)c1ccccc1S2	.	-9	1	.	.
CC1CCN(C(=O)Cn2cnc3c2c(=O)n(C)c(=O)n3C)c2ccccc2S1 (stereo not given)	45*	1	1	-6	-4
